HT1080NT lethal = kills 2HG-producing HT-1080-NT fibrosarcoma cells; HT-1080-NT fibrosarcoma viability, CellTiter-Glo ATP luminescence, 48 h; actives 1.6% (n = 360,000); Potency, µM (doses to about 46.1 µM), usual class: cytotoxic; AID 686970;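 further: NT is the 2HG producing partner of a matched IDH1 knockdown line; nearly all actives have a fitted effect of over 55% in size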
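Read-out is CellTiter-Glo luminescence after 10 minutes at room temperature, following 48 hours' compound treatment of HT-1080-NT cells (750 cells/well, RPMI, 5% FBS, 37 degrees C).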
KB-3-1 cytotox = KB-3-1 parental cell cytotoxicity. Potency, µM (series often up to 46.1 µM), actives largely listed as cytotoxic. KB-3-1 viability, CellTiter-Glo ATP luminescence, 72 h. actives 1.4% (n = 400,000); further: nearly all actives have a fitted effect of over 60% in size
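Using CellTiter-Glo luminescence, growth of non-resistant KB-3-1 adenocarcinoma cells is assessed 72 h after pin-tool compound addition at 37 °C. Normalized responses across the concentration series yield fitted curves.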
MCF10A rereplic = DNA re-replication induction in MCF 10a cells; MCF 10A DNA re-replication, Hoechst nuclear intensity, 48 h; Potency, µM (titrated, usually from 46.1 µM), hits mostly activators; actives 2.9% (n = 350,000); AID 624296; further: nearly all actives have a fitted effect of over 50% in size
HT1080 IDH1KD tx = toxicity to HT-1080 IDH1 knockdown cells (counter line). HT-1080 IDH1 knockdown viability, ATP luminescence, 48 h. Potency, µM (highest dose often 46.1 µM), usual class: cytotoxic. actives 2% (n = 360,000)
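IDH1KD HT-1080 cells, 750/well, RPMI + 5% FBS; compound pinned after 2 h settling; 48 h, 37 °C; CellTiter-Glo luminescence; % activity normalised to DMSO and no-cell wells; curves fitted, classed by r2 and efficacy.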
SW480 rereplic = DNA re-replication induction in SW480 cells. Potency, µM (series often up to 46.1 µM), usual class: activators. actives 1.8% (n = 340,000). SW480 DNA re-replication, Hoechst DNA content imaging, 48 h; further: nearly all actives have a fitted effect of over 55% in size
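Compounds, transferred as 23 nL by pin tool, were incubated with cells for 48 hr; DNA content per nucleus was then quantified by Hoechst staining and fluorescence plate imaging.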
KB-V1 MDR tox = KB-V1 MDR subline cytotoxicity; Potency, µM (top dose mostly 46.1 µM), usual class: cytotoxic; KB-V1 MDR cells viability, CellTiter-Glo, 72 h; actives 3.4% (n = 400,000); further: nearly all actives have a fitted effect of over 60% in size
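Readout: CellTiter-Glo luminescence, 10 min after addition. Cells: KB-V1 MDR subline, 72 h at 37 degrees C with compound. Analysis: corrected, normalized data fitted to concentration-effect curves.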
Large screens that a line does not name were inactive. In the library only some 7.9% were active in any assay of this set; here they are far more common. The call rests on the fitted dose curve; in most records, active means well fitted curve in the direction sought with a large enough effect; inconclusive means small, poorly fitted or top-dose-only effect, or another doubt; inactive means no such curve, though single readings can be large; an effect the other way counts as inactive or inconclusive.

CCCC(=O)N1CCN(c2nc3ccc(Cl)cc3s2)CC1	KB-3-1 cytotox 18µM, MCF10A rereplic inconclusive, KB-V1 MDR tox inconclusive
CCCC(=O)N1CCC1(C)C(=O)Nc1cc(-c2ccccc2)nn1C (stereo unspecified)	KB-3-1 cytotox inconclusive (no result: MCF10A rereplic, SW480 rereplic)
CCCSc1nnc(NC(=O)Nc2ccc(F)cc2)s1	HT1080NT lethal inconclusive, KB-3-1 cytotox 26µM, MCF10A rereplic inconclusive, HT1080 IDH1KD tx 12µM, KB-V1 MDR tox inconclusive
COC(=O)c1c(NC(=S)Nc2cc(OC)c(Cl)cc2OC)sc2c1CCCCC2	MCF10A rereplic inconclusive, KB-V1 MDR tox 20.6µM
O=C(C1CC1)N(CCc1ccccc1)Cc1nc2ccccc2c(=O)[nH]1	KB-V1 MDR tox 16µM
COc1ccc(-c2nc3c4c(ncn3n2)-c2ccccc2CC42CCCC2)cc1	HT1080NT lethal inconclusive
O=C(NCc1ccc2c(c1)OCO2)NC1CCCCC1	none
CC(=O)n1cc(Nc2ccccc2C(=O)O)c2ccccc21	KB-V1 MDR tox inconclusive
COc1ccc([C@@H](C)NC(=O)CCc2nnc(-c3cc(C)on3)o2)cc1	KB-V1 MDR tox inconclusive
Cc1ccc(C)c(NNC(=O)C(=O)NNc2cc(C)ccc2C)c1	none
Oc1ccccc1-c1nc(NCCN2CCOCC2)c2ccccc2n1	HT1080NT lethal 20.6µM, KB-3-1 cytotox inconclusive, HT1080 IDH1KD tx 20.6µM, SW480 rereplic inconclusive, KB-V1 MDR tox 16.4µM
COc1cc(Br)c(CC2c3cc(OC)c(OC)cc3CCN2C)cc1OC (stereo unspecified)	KB-V1 MDR tox 21µM
COCCNC(=O)c1ccc(-c2ccc(OC)cc2C)c2ccoc12	none (no result: MCF10A rereplic, SW480 rereplic)
Cc1cccc(S(=O)(=O)C(C#N)c2nc3ccccc3nc2N2CC(C)OC(C)C2)c1 (stereo unspecified)	KB-3-1 cytotox inconclusive, KB-V1 MDR tox inconclusive
O=C(c1ccc2c(c1)CCN2S(=O)(=O)c1ccccc1)N1CCN(c2cccc(Cl)c2)CC1	none (no result: HT1080NT lethal, MCF10A rereplic, HT1080 IDH1KD tx, SW480 rereplic)
CC(C)Cn1c(=O)c2c(nc3n2CCCN3CCc2ccccc2)n(C)c1=O	KB-V1 MDR tox 10µM
CC(C)CCNC(=O)c1csc2c1CCCCC2	none
O=C(Nc1ccc(N2CCN(C(=O)c3ccco3)CC2)cc1)c1ccc2c(c1)OCO2	KB-3-1 cytotox 5.8µM, HT1080 IDH1KD tx inconclusive, SW480 rereplic inconclusive
CC(=O)c1ccc(NS(=O)(=O)c2ccc3ccccc3c2)cc1	KB-V1 MDR tox 16µM
O=C(Cc1ccccc1F)Nc1nc(-c2ccc(F)c(F)c2)cs1	HT1080NT lethal inconclusive, KB-3-1 cytotox inconclusive, MCF10A rereplic 16µM, HT1080 IDH1KD tx inconclusive, SW480 rereplic inconclusive, KB-V1 MDR tox inconclusive
Cc1ccc(SC2=C[C@@]3(O)CC[C@@H](O)[C@@](Sc4ccc(C)cc4)(C2=O)[C@H]3O)cc1	KB-3-1 cytotox inconclusive, KB-V1 MDR tox 16.4µM (no result: MCF10A rereplic, SW480 rereplic)
C=CCc1c(C)nc(SC)nc1Nc1ccccc1	KB-V1 MDR tox inconclusive
Cc1ccc(C(=O)N2CCN(c3cccc(C)c3C)CC2)o1	HT1080NT lethal inconclusive, KB-3-1 cytotox 16µM, MCF10A rereplic inconclusive, HT1080 IDH1KD tx inconclusive, KB-V1 MDR tox inconclusive
COc1ccc(C)c(-n2c(N)cc(=O)n(Cc3ccccc3)c2=O)c1	none
COc1cc(CN(C)c2ncnc3sccc23)ccc1OC(F)F	KB-3-1 cytotox inconclusive, KB-V1 MDR tox 8.2µM
COc1ccccc1N1CCN(CC(=O)Nc2ccc3c(c2)OCCO3)CC1	none
CCOc1ccccc1NC(=O)COc1coc(CN2CCCc3ccccc32)cc1=O	none
COc1ccc(NC(=S)N2CCCC2)cc1	none
Cc1ccccc1CN(c1ccc(C(=O)NCCC2=CCCCC2)cc1)S(C)(=O)=O	KB-3-1 cytotox inconclusive, KB-V1 MDR tox 13µM
Cc1ccccc1OCC(=O)NNC(=O)Nc1ccccc1	none
COc1ccc(C(=O)Nc2ccc(Cl)c(S(=O)(=O)N3CCOCC3)c2)cc1	HT1080NT lethal 3.66µM, KB-3-1 cytotox inconclusive, MCF10A rereplic inconclusive, KB-V1 MDR tox 7.31µM
CCOc1nc2ccccc2nc1NS(=O)(=O)c1ccccc1	none
COc1ccc2cc(C(=O)C3CCCN(C(=O)c4cncs4)C3)ccc2c1 (stereo unspecified)	none (no result: KB-3-1 cytotox, KB-V1 MDR tox)
CS(=O)(=O)c1ccccc1C(=O)NCCC(c1ccccc1)c1ccccc1	KB-V1 MDR tox inconclusive
CC[C@@]1(O)C[C@H](O[C@H]2C[C@@H](N(C)C)[C@@H](O[C@H]3C[C@@H](O)[C@@H](O[C@H]4CCC(=O)[C@@H](C)O4)[C@@H](C)O3)[C@@H](C)O2)c2c(cc3c(c2O)C(=O)c2c(O)cccc2C3=O)[C@H]1C(=O)OC	none (no result: HT1080NT lethal, KB-3-1 cytotox, HT1080 IDH1KD tx, KB-V1 MDR tox)
O=C(C=Cc1ccccc1O)c1ccccc1O	HT1080NT lethal 23.1µM, KB-3-1 cytotox inconclusive, MCF10A rereplic inconclusive, HT1080 IDH1KD tx 18.4µM, SW480 rereplic inconclusive, KB-V1 MDR tox inconclusive
COc1ccc(C(=O)Nc2ccc(N3CCOCC3)cc2)cc1S(=O)(=O)N1CCOCC1	none
OCCN1CCN(CC/C=C2/c3ccccc3Sc3ccc(C(F)(F)F)cc32)CC1	HT1080NT lethal 21µM, MCF10A rereplic inconclusive, HT1080 IDH1KD tx 21µM, SW480 rereplic inconclusive
CCc1ccc(NC(=S)/N=C(\N)Nc2nc(C)c3cc(CC)ccc3n2)cc1	HT1080NT lethal inconclusive, KB-3-1 cytotox inconclusive, MCF10A rereplic inconclusive, HT1080 IDH1KD tx 10.3µM, SW480 rereplic 4.61µM, KB-V1 MDR tox inconclusive
Cc1cccc(-c2cc3nc(-c4ccccc4)cc(N4CCC5(CC4)OCCO5)n3n2)c1	SW480 rereplic inconclusive
Cc1ccc(-c2nnc(NC3CCCCC3)c3ccccc23)cc1S(=O)(=O)N1CCN(C)CC1	KB-V1 MDR tox 23µM
Cc1ccc2nc3c(cc2c1)c(C)nn3-c1ccccc1	MCF10A rereplic inconclusive, SW480 rereplic 7.3µM
Cc1ccc(S(=O)(=O)CCSC(=N)N)cc1	HT1080NT lethal inconclusive, MCF10A rereplic 18µM, HT1080 IDH1KD tx inconclusive, SW480 rereplic 6.5µM
CCOc1ccccc1N=Cc1c(O)c2ccccc2oc1=O	none
CCC(=O)N1CCN(c2ccccc2NC(=O)c2ccc(OC)c(Cl)c2)CC1	KB-V1 MDR tox inconclusive
COc1cc(OC)cc(-c2sc3ccc(OC)cc3c2-c2ccc(OCCN3CCCCC3)cc2)c1	HT1080NT lethal inconclusive, MCF10A rereplic 18µM, SW480 rereplic inconclusive
O=S(=O)(/N=C(/Nc1ccccc1)C(F)(F)F)c1ccccc1	none
CC(C)(C)C1CCc2c(sc(NC(=O)c3cccs3)c2C(N)=O)C1 (stereo unspecified)	MCF10A rereplic 5.62µM, SW480 rereplic inconclusive

Compound activity deposited in PubChem BioAssay by National Center for Advancing Translational Sciences (NCATS).
